In PubChem BioAssay (NCI):
About 83,000 compounds went through this panel and 20% of them were active in at least one assay; those are over-represented in the sample as a whole.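 Compound tested at a single concentration for 48 hours in 96-well plates; a percent growth value below 10 was scored as active.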 Values without a mark were called inactive. Active and inactive are the calls of the source.

Assays:
Assay in all cases: NCI-60 one-dose screen, 48 h (100 = growth as untreated, 0 = no growth, -100 = all killed)
Conditions in all cases: 10 µM unless noted
[1] = system: T-47D breast
[2] = system: BT-549 breast
[3] = system: MDA-MB-435 melanoma
[4] = system: SW-620 colon
[5] = system: MCF7 breast
[6] = system: HCT-116 colon
[7] = system: HCC-2998 colon
[8] = system: KM12 colon

| Compound | growth [1] | growth [2] | growth [3] | growth [4] | growth [5] | growth [6] | growth [7] | growth [8] |
| --- | --- | --- | --- | --- | --- | --- | --- | --- |
| COc1ccc(C(=O)N2NC(=O)/C(=C/c3ccccc3F)N=C2c2ccccc2)cc1 | 97.2% | 106% | 106% | 111% | 91.2% | 102% | 97.8% | 106% |
| COc1ccc(-c2c(N)n[nH]c2-c2cc(OC)c3c(c2)OCCO3)cc1 | 66.1% | 74.4% | -24.1% (active) | 48% | 57.6% | 57.2% | 75% | 40.4% |
| S=c1[nH]nc(-c2cc3ccc2CCc2ccc(cc2)CC3)n1C1CC1 | 97.7% | 107% | 97.3% | 99.8% | 90.5% | 92.3% | 115% | 99.6% |
| N#Cc1c(-c2ccccc2)cc(-c2ccccc2)n(CC(=O)NO)c1=O | 14.9% | 1.67% (active) | 49.8% | 59.8% | 21.9% | 40.7% | 86.5% | 41.2% |
| O=S(=O)(NCCNc1nccc(-c2c(-c3ccc(F)cc3)nc3sccn23)n1)c1ccc(F)cc1 | 60.1% | 92.2% | 55% | 90.8% | 30.9% | 60.4% |  | 76.5% |
| Cc1ccc(S(=O)(=O)NCCNc2nccc(-c3c(-c4ccc(O)cc4)nc4sccn34)n2)cc1 | 85% | 106% | 86.4% | 126% | 93.7% | 100% |  | 100% |
| COc1ccc(C2C=C(c3ccc(N)cc3)N=C3SC=CN32)cc1OC (stereo not drawn) | 102% | 108% | 106% | 112% | 98.6% | 107% |  | 99.5% |
| COC(OC)c1ccccc1 | 99.4% | 92.4% | 102% | 114% | 99% | 98.5% | 93.6% | 112% |
| COc1ccc2c(c1)cn1c3ccc(OC)cc3[nH]c(=O)c21 | -32.2% (active) | -0.958% (active) | -80% (active) |  | -47.5% (active) | -75.8% (active) | -68.5% (active) | -61.7% (active) |
| CN(C)CCCN(c1nc(C(Cl)(Cl)Cl)ns1)c1nc(C(Cl)(Cl)Cl)ns1 | 67.7% | 74% | 39.5% |  | -34.3% (active) | 21.2% | -12.9% (active) | 18.4% |
| COc1ccc(-c2nc3sc(-c4cc(OC)c(OC)c(OC)c4)nn3c2/C=C2/C(=O)Nc3ccc(F)cc32)cc1 | -24.9% (active) | 41.5% | -28.6% (active) | 0.989% (active) |  | 29.7% | -55% (active) | 13.7% |
| O=C(N/N=C/C=C\c1ccccc1)C(=O)N/N=C/C=C/c1ccccc1 | 100% | 102% | 121% |  | 100% | 104% | 109% | 109% |
| CN(C[C@H]1Cc2c(cccc2N2CCN(c3ncccn3)CC2)CN1)[C@H]1CCCc2cccnc21 | 26.1% | 56.9% | 40.7% |  | 15.6% | 19.6% | 53.9% | 43.5% |
| O=C(O)c1cn(C2CC2)c2cc(N3CCN(C(=O)/C=C/c4ccc(Cl)cc4)CC3)c(F)cc2c1=O | 65.5% | 50.1% | 82.5% |  | 89% | 74.8% | 90.4% | 82.7% |
| O=C1c2c(c3c4ccccc4n(CCCCCCBr)c3c3[nH]c4ccccc4c23)C(=O)N1O | 4.32% (active) | -3.13% (active) | 0.62% (active) |  | 2.38% (active) | 6.41% (active) | 18.3% | 10.8% |
| CN1CCN(Cc2ccc(NC(=O)c3nc4ccc5[nH]ncc5c4c4c3CCC4)cc2C(F)(F)F)CC1 | -26.4% (active) | 91.6% | -91.4% (active) |  | -29.7% (active) | -94.2% (active) | -10.5% (active) | -79.8% (active) |
| C=C1CC2(OC1=O)C(=O)N(CCCN1C(=O)C3(CC(=C)C(=O)O3)c3ccccc31)c1ccccc12 (stereo not drawn) | 4.15% (active) | 33.5% | -17.1% (active) |  | -18.9% (active) | -8.31% (active) | 86.2% | 72.9% |
| COc1ccc(Cn2cc3c(c2-c2cc(OC)c(OC)c(OC)c2)CCc2cnoc2-3)cc1 | 41.2% | 41.6% | -37.3% (active) | 29.8% |  | 13% | 1.48% (active) | 11.1% |

| Compound | growth [1] | growth [2] | growth [3] | growth [4] | growth [5] | growth [6] | growth [7] | growth [8] |
| --- | --- | --- | --- | --- | --- | --- | --- | --- |
| C=C1C(=O)O[C@H]2[C@H]1CC/C(COC(=O)NCc1ccccc1OC)=C\CC[C@@]1(C)O[C@@H]21 | 31.5% | 26.7% | 44.4% | 0.256% (active) |  | -26.1% (active) | 93.9% | 62.3% |
| Cc1c(C(=O)/C=C/c2csc3ccccc23)[n+](=O)c2ccccc2n1[O-] | 21.5% | 20.1% | 67.7% |  | 9.38% (active) | 16% | 78.5% | 48.4% |
| O=S(=O)(c1ccc(OCCO)cc1)c1ccc(OCCO)cc1 | 120% | 109% | 102% | 94.6% |  | 101% | 104% |  |
| S=c1[nH]nc(-c2cc3ccc2CCc2ccc(cc2)CC3)n1-c1ccccc1 | 89.1% | 108% | 93.3% |  | 85.3% | 88.1% | 113% | 98.2% |
| N#Cc1c(-c2ccccc2)nc(SCC(=O)N2CCN(c3ccccc3)CC2)[nH]c1=O | 99.4% | 91.2% | 108% | 111% |  | 92.5% | 103% | 106% |
| N#Cc1c(Nc2ccccc2)nc2n(c1=O)-c1ccccc1Sc1ccccc1-2 | 55.9% | 82.3% | 82.8% | 99.2% |  | 82.9% | 102% | 97.9% |
| CC1(C)C(=O)/C(=C\c2ccc(C(F)(F)F)cc2)C[C@]2(C)[C@H]3CC[C@@H]4[C@H]5[C@H](C(=O)/C=C/c6ccc(C(F)(F)F)cc6)CC[C@]5(CO)CC[C@@]4(C)[C@]3(C)CC[C@@H]12 | 76% | 95.8% | 101% | 98.3% |  | 82.6% | 101% | 99.2% |
| COc1ccc(/C=C(\C#N)c2cc(OC)c3c(c2)OCO3)cc1 | 62.3% | 30.9% | -17.6% (active) |  | 17.4% | 6.05% (active) | 15.7% | 5.15% (active) |
| Cc1ccc(S(=O)(=O)Nc2c(Br)cc(Br)cc2C(N)=O)cc1 | 101% | 95.6% | 108% | 102% |  | 94.2% | 106% | 111% |
| CCC(C)/C(=C\C#N)NCCCN/C(=C/C#N)C(C)CC (stereo not drawn) | 97% | 105% | 105% |  | 100% | 91.1% | 99.1% | 105% |
| Cc1ccc(NS(=O)(=O)c2cc(C)ccc2C)cc1 | 47.9% | 39.1% | -24% (active) |  | 24.3% | 17.6% | 50.9% | 16.2% |
| N/C(=N\C(N)=N\c1nc2ccccc2s1)c1cccc(Br)c1 | 52.1% | 79.1% | 93.8% |  | 77.4% | 61.2% | 108% | 66.5% |
| O=[N+]([O-])c1cc(Cl)c2[nH]c3c(Cl)cc([N+](=O)[O-])cc3c2c1 | 4.93% (active) | -0.691% (active) | -2.12% (active) | 5.45% (active) |  | 2.09% (active) | 34.8% |  |
| COc1ccc(/C=C/c2c(C(C)=O)c(C)nc3ccccc23)cc1 | 39.5% | 61.6% | 69.1% |  | 85.8% | 70.8% | 93.3% | 93% |
| O=S1(=O)CCC(N(/N=C/c2ccco2)c2ccccc2)C1 (stereo not drawn) | 103% | 101% | 107% |  | 96.4% | 97.4% | 97.6% | 103% |
| N#Cc1ccc(N2Cc3ccccc3OC3=C2C(=O)c2c(O)ccc(O)c2C3=O)cc1 | -46% (active) | -17.9% (active) | -43.9% (active) | -67.5% (active) |  | -44.3% (active) | 30.7% | 8.89% (active) |
| O=C(Nc1cccc(-n2cc(-c3ccncc3)c(-c3ccc(Cl)c(O)c3)n2)c1)c1ccccc1 | 73.9% | 83.4% | 56.2% |  | 62.6% | 57.8% | 76.8% | 70.1% |
